Read-out in assay [1]: Thrombomodulin, THBD (gene 7056)
Description: BSK_3C_Thrombomodulin: BioMAP Diversity Plus: 3C Assay for Thrombomodulin Biomarker Activity (AID 2283029). As to conditions: primary human endothelial cells (HUVEC); actives raise or lower the signal. An outline of the steps: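 HUVEC, 3C conditions; compound 24 h; thrombomodulin by ELISA; bidirectional curve fit vs DMSO baseline; parallel SRB total-protein staining for cytotoxicity.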

Read-out in assay [2]: Urokinase-type plasminogen activator receptor (uPAR), PLAUR (gene 5329)
Description: BSK_4H_uPAR: BioMAP Diversity Plus: 4H Assay for Urokinase-type plasminogen activator receptor (uPAR) Biomarker Activity (AID 2283030). Conditions: primary human endothelial cells (HUVEC); actives raise or lower the signal. The method in brief: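 uPAR level read by ELISA on HUVEC cultures (BioMAP 4H) 24 h post-dosing, analyzed for gain or loss relative to DMSO. Parallel SRB staining assessed overt cytotoxicity.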

Read-out in assay [3]: Vascular endothelial growth factor receptor 2 (Homo sapiens) (UniProt P35968)
Description: BSK_4H_VEGFRII: BioMAP Diversity Plus: 4H Assay for Vascular endothelial growth factor receptor 2 (VEGFR2) Biomarker Activity (AID 2283031).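 For AC50: cell-surface VEGFR2 protein level quantified by ELISA.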 Conditions: primary human endothelial cells (HUVEC); actives raise or lower the signal. An outline of the steps:
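Measured by ELISA after 24 h of compound treatment: VEGFR2 on primary human umbilical vein endothelial cells, fitted in both directions relative to DMSO. Parallel cultures received SRB staining (560 nm) for overt cytotoxicity.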

Read-out in assay [4]: Human Leukocyte Antigen - DR isotype (HLADR), HLA-DRA (gene 3122)
Description: BSK_BE3C_HLADR: BioMAP Diversity Plus: BE3C Assay for Human Leukocyte Antigen - DR isotype (HLADR) Biomarker Activity (AID 2283032). Conditions: primary human bronchial epithelial cells; actives raise or lower the signal. An outline of the steps:
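Primary human bronchial epithelial cells (BE3C); 24 h chemical exposure; HLA-DR by ELISA; bidirectional curve fit vs DMSO baseline.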

Read-out in assay [5]: Vascular cell adhesion molecule 1 (VCAM1), VCAM1 (gene 7412)
Description: BSK_4H_VCAM1: BioMAP Diversity Plus: 4H Assay for Vascular cell adhesion molecule 1 (VCAM1) Biomarker Activity (AID 2283033).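 For outcome: cell-surface VCAM-1 protein measured by ELISA.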 As to conditions: primary human endothelial cells (HUVEC); actives raise or lower the signal. The method in brief:
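HUVEC, 24 h post-dose; VCAM-1 by ELISA. Bidirectional curve fit vs DMSO baseline. Parallel SRB total-protein stain (0.1% SRB after 10% TCA fixation, 560 nm) for cytotoxicity.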

Read-out in assay [6]: Interferon-gamma inducible Protein 10 (IP10), CXCL10 (gene 3627)
Description: BSK_BE3C_IP10: BioMAP Diversity Plus: BE3C Assay for Interferon-gamma inducible Protein 10 (IP10) Biomarker Activity (AID 2283034). As to conditions: primary human bronchial epithelial cells; actives raise or lower the signal. The method in brief:
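ELISA readout of IP-10 in BE3C system: primary human bronchial epithelial cells, 24 h post-dosing; bidirectional curve fit vs DMSO baseline.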

Read-out in assay [7]: Monokine induced gamma interferon (MIG), CXCL9 (gene 4283)
Description: BSK_BE3C_MIG: BioMAP Diversity Plus: BE3C Assay for Monokine induced gamma interferon (MIG) Biomarker Activity (AID 2283035).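 Note: MIG protein measured by ELISA in BE3C cultures after 24 h of dosing.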 As to conditions: primary human bronchial epithelial cells; actives raise or lower the signal. The method in brief: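 hu bronchial epithelial 1° cells, 24 h cpd; MIG by ELISA; bidirectional fit, DMSO = baseline.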

Read-out in assay [8]: Plasminogen activator inhibitor-1 (PAI1), SERPINE1 (gene 5054)
Description: BSK_BE3C_PAI1: BioMAP Diversity Plus: BE3C Assay for Plasminogen activator inhibitor-1 (PAI1) Biomarker Activity (AID 2283037). Conditions: primary human bronchial epithelial cells; actives raise or lower the signal. The method in brief:
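ELISA read-out of PAI-1 from human bronchial epithelial primary cells, 24 h post-dosing; bidirectional curve fit vs DMSO baseline, gain or loss of signal scored.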

Read-out in assay [9]: urokinase plasminogen activator (uPA), PLAU (gene 5328)
Description: BSK_BE3C_uPA: BioMAP Diversity Plus: BE3C Assay for urokinase plasminogen activator (uPA) Biomarker Activity (AID 2283038).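 Note: uPA protein level quantified by ELISA in cell cultures; uPA read one day after compound addition.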 Conditions: primary human bronchial epithelial cells; actives raise or lower the signal. An outline of the steps:
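ELISA for uPA on human primary bronchial epithelial cultures 24 h post-treatment, gain or loss against DMSO. Parallel SRB staining (0.1% after 10% TCA fixation, 560 nm) assessed overt cytotoxicity.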

Read-out in assay [10]: Urokinase-type plasminogen activator receptor (uPAR), PLAUR (gene 5329)
Description: BSK_BE3C_uPAR: BioMAP Diversity Plus: BE3C Assay for Urokinase-type plasminogen activator receptor (uPAR) Biomarker Activity (AID 2283039).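 For outcome: uPAR protein level measured by ELISA on the cells; cells exposed to compound for one day before measurement.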 Conditions: primary human bronchial epithelial cells; actives raise or lower the signal. The method in brief:
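ELISA readout of uPAR on human lung primary bronchial epithelial cells, 24 h post-dosing. Bidirectional curve fit relative to DMSO vehicle baseline; gain or loss of signal both scored.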

Read-out in assay [11]: Interleukin-6 (IL6), IL6 (gene 3569)
Description: BSK_CASM3C_IL6: BioMAP Diversity Plus: CASM3C Assay for Interleukin-6 (IL6) Biomarker Activity for (AID 2283040). As to conditions: primary human coronary artery smooth muscle cells; actives raise or lower the signal.

Read-out in assay [12]: Tissue plasminogen activator (tPA), PLAT (gene 5327)
Description: BSK_BE3C_tPA: BioMAP Diversity Plus: BE3C Assay for Tissue plasminogen activator (tPA) Biomarker Activity (AID 2283041).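 For outcome: tPA level quantified by ELISA one day after compound addition.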 As to conditions: primary human bronchial epithelial cells; actives raise or lower the signal. An outline of the steps: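 ELISA read-out of tPA on human primary bronchial epithelial cells, 24 h post-dosing; bidirectional fit vs DMSO negative control/baseline.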

Read-out in assay [13]: Interleukin-8 (IL8), CXCL8 (gene 3576)
Description: BSK_CASM3C_IL8: BioMAP Diversity Plus: CASM3C Assay for Interleukin-8 (IL8) Biomarker Activity (AID 2283042).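 Note: IL-8 protein level quantified by ELISA.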 Conditions: primary human coronary artery smooth muscle cells; actives raise or lower the signal.

Read-out in assay [14]: Human Leukocyte Antigen - DR isotype (HLADR), HLA-DRA (gene 3122)
Description: BSK_CASM3C_HLADR: BioMAP Diversity Plus: CASM3C Assay for Human Leukocyte Antigen - DR isotype (HLADR) Biomarker Activity (AID 2283043).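 Note: cell-surface HLA-DR protein level quantified by ELISA.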 As to conditions: primary human coronary artery smooth muscle cells; actives raise or lower the signal.

Read-out in assay [15]: Macrophage colony-stimulating factor (MCSF), CSF1 (gene 1435)
Description: BSK_CASM3C_MCSF: BioMAP Diversity Plus: CASM3C Assay for Macrophage colony-stimulating factor (MCSF) Biomarker Activity (AID 2283044).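 Note: M-CSF protein amount quantified by ELISA after 24 h exposure.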 Conditions: primary human coronary artery smooth muscle cells; actives raise or lower the signal.

Read-out in assay [16]: Low-density lipoprotein receptor (LDLR), LDLR (gene 3949)
Description: BSK_CASM3C_LDLR: BioMAP Diversity Plus: CASM3C Assay for Low-density lipoprotein receptor (LDLR) Biomarker Activity (AID 2283045).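 Note: LDLR protein level on the cell surface quantified by ELISA.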 Conditions: primary human coronary artery smooth muscle cells; actives raise or lower the signal.

Read-out in assay [17]: Monocyte Chemoattractant Protein-1 (MCP1), CCL2 (gene 6347)
Description: BSK_CASM3C_MCP1: BioMAP Diversity Plus: CASM3C Assay for Monocyte Chemoattractant Protein-1 (MCP1) Biomarker Activity (AID 2283046).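 Note: MCP-1 level quantified by ELISA 24 h after dosing.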 As to conditions: primary human coronary artery smooth muscle cells; actives raise or lower the signal.

Assay [18] is described as follows: BSK_CASM3C_Proliferation: Cell Proliferation Assessment in the BioMAP Diversity Plus: CASM3C Assay (AID 2283047).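 Note: sulforhodamine B total protein stain as relative cell number at 560 nm; sub-confluent cells exposed 48 h before staining; fitted both ways against DMSO so gain or loss of cell number.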 As to conditions: primary human coronary artery smooth muscle cells.
Read-out in assay [19]: Monokine induced gamma interferon (MIG), CXCL9 (gene 4283)
Description: BSK_CASM3C_MIG: BioMAP Diversity Plus: CASM3C Assay for Monokine induced gamma interferon (MIG) Biomarker Activity (AID 2283048).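 Note: MIG protein level measured by ELISA.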 As to conditions: primary human coronary artery smooth muscle cells; actives raise or lower the signal.

Read-out in assay [20]: Transforming growth factor beta 1 (TGFb1), TGFB1 (gene 7040)
Description: BSK_BE3C_TGFb1: BioMAP Diversity Plus: BE3C Assay for Transforming growth factor beta 1 (TGFb1) Biomarker Activity (AID 2283036;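 note: TGF-b1 protein level measured by ELISA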). As to conditions: primary human bronchial epithelial cells; actives raise or lower the signal. An outline of the steps:
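Read-out: ELISA for TGF-b1 in primary human bronchial epithelial cultures, 24 h post-dose. Bidirectional curve fitting vs DMSO control; gain or loss of signal both scored.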

Each structure is given as a SMILES string. A structure can be active in one record and inactive in another. The source made the active and inactive calls. Rule for the calls: active = hit-call score of the fitted dose curve at least 0.9, where 1 is the maximum; inactive = score below 0.9.

As usually defined, the AC50 is the midpoint of the concentration-response curve, whichever way the signal moves. In the case of `O=C(O)CCC(F)(C(F)(F)F)C(F)(F)F`, the result in assay [1], in [2], in assay [3], in [4], in [5] and in assay [6] was inactive. Besides, the outcome in assay [7], in assay [8], in assay [9], in assay [10], in assay [11] and in assay [12] was inactive. The result in [13], in assay [14], in assay [15], in [16], in assay [17] and in assay [18] was inactive. For the same molecule, the outcome in [19] was inactive. The concentration at half-maximal activity (AC50) in [15] is 23.9 µM (active).
With `Oc1c(I)cc(I)cc1I`, the result in assay [1], in [7], in assay [20], in assay [9], in assay [11] and in assay [13] was inactive. For the same molecule, the result in [14], in assay [15], in assay [16], in assay [17], in assay [18] and in assay [19] was inactive. Further, the AC50 in assay [2] was 12.7 µM (active); in assay [3], 12.5 µM (active); in [4] it was 3.97 µM (active); in assay [5], 20 µM (active); in [6], 4.41 µM (active); in assay [8], 1.83 µM (active). Also, the figures for the AC50 in [10] and in assay [12] were 2.31 µM (active) and 3.34 µM (active), respectively.
`C[C@]12CCC(=O)C[C@@H]1CC[C@@H]1[C@@H]2CC[C@]2(C)[C@@H](O)CC[C@@H]12`: the outcome in [1], in [2], in assay [3], in [4], in [5] and in assay [6] was inactive. The result in assay [7], in [20], in assay [8], in [9], in assay [10] and in [11] was inactive. In addition, the outcome in assay [12], in assay [13], in assay [14], in assay [15], in assay [16] and in [17] was inactive. The result in [18] and in assay [19] was inactive.
For the molecule `CC(=O)C(Cl)C(=O)N(C)C` (centres undefined), the outcome in assay [1], in assay [2], in assay [3], in [7], in assay [20] and in [8] was inactive. The outcome in [9], in assay [10], in assay [11], in assay [13], in assay [16] and in [17] was inactive. Besides, the result in assay [19] was inactive. In addition, the AC50 is 26.9 µM (active) in [4]; 24.3 µM (active) in [5]; 20 µM (active) in assay [6]; 20 µM (active) in assay [12]; 10.1 µM (active) in [14]; 16.3 µM (active) in assay [15]. The concentration at half-maximal activity (AC50) in [18] is 35.5 µM (active).
On to `CCOP(=S)(OCC)Oc1ccc(S(C)=O)cc1` (centres undefined), for which the outcome in assay [1], in assay [2], in assay [3], in assay [4], in [5] and in assay [6] was inactive. In addition, the result in assay [7], in assay [20], in assay [8], in assay [9], in [10] and in assay [11] was inactive. The outcome in assay [12], in assay [13], in assay [14], in assay [15], in assay [16] and in assay [17] was inactive. Also, the result in assay [18] and in assay [19] was inactive.
For `Cc1ccccc1N`, the outcome in assay [1], in [2], in [3], in assay [4], in assay [5] and in assay [6] was inactive. The outcome in [7], in assay [20], in [8], in [10], in [11] and in assay [12] was inactive. The outcome in assay [13], in [14], in assay [15], in assay [16], in assay [17] and in assay [18] was inactive. The result in assay [19] was inactive.

(Values after PubChem BioAssay (EPA / NIEHS).)
